Experimental data as given in PubChem BioAssay AID488789 (Broad Institute, 2010).
Measured potencies and affinities stand elsewhere. Records with an inconclusive call do not appear. Calls of active or inactive are those of the source.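 How the source made its calls: active means samples whose fitted half-maximal inhibition concentration is no more than ten times the top valid dose tested; inconclusive means flat response between -70 and -30, or invalid curve fit; inactive means flat within 30 of zero, potency above limit, or signal rising.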

Molecular target: Trypsin (Sus scrofa) (UniProt P00761)
Sequence (P00761 whole entry, looked up): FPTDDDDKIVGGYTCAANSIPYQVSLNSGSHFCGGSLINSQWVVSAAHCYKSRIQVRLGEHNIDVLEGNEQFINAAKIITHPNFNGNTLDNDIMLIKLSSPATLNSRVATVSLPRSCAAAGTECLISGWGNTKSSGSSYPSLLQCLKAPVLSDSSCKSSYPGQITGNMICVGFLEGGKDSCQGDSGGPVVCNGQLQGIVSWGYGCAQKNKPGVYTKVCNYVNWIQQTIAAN
Assay: porcine trypsin inhibitors, dose response, selectivity assay for Rce1 protease inhibitor project, biochemical, quenched peptide fluorescence, cherry-pick (AID 488789);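 further: more negative means stronger trypsin inhibition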
Conditions: quenched peptide cleavage fluorescence; series mostly up to 10 µM

Cc1cc(C(=O)N/N=C/c2c3ccccc3cc3ccccc23)n[nH]1
outcome: inactive

CCCCN(C)CCNC(=O)c1cc2c(-c3cccc(OC)c3)nn(C)c2s1
outcome: inactive

C=C(C)CSc1nc2sc3c(c2c(=O)n1-c1ccc(OC)cc1)CCN(C)C3
outcome: inactive

CSc1nnc(-c2sc(-c3ccccc3)nc2C)n1C
outcome: inactive

CCn1cc(/C=C(\NC(=O)c2ccccc2F)C(=O)N2CCCC2)c2ccccc21
outcome: inactive

Cc1ccc(/C=N/NC(=O)c2nnn(-c3nonc3N)c2C(C)C)o1
outcome: inactive

CCC1CCCCN1C(=O)NC(=O)c1ccccc1 (stereo not drawn)
outcome: inactive

CCC(C)(C)c1ccc(OCCCC[n+]2cccc(C)c2)c(C(C)(C)CC)c1
outcome: inactive

Nc1nc2c(ncn2COC(CO)CO)c(=O)[nH]1
outcome: inactive

CCOc1ccc(-n2c(SCc3ccc([N+](=O)[O-])cc3)nnc2-c2ccc(OC)cc2)cc1
outcome: inactive

Nc1nonc1-n1nnc(C(=O)N/N=C/c2cccc(Cl)c2)c1CSc1ccc(Cl)cc1
outcome: inactive

Cc1ccc(S(=O)(=O)Nc2ccccc2C(=O)NCC2CCCO2)cc1 (stereo not drawn)
outcome: inactive

COC(C/C=C\C(=O)[C@H](C)OCc1ccccc1)OC
outcome: inactive

Cc1ccccc1NS(=O)(=O)c1ccc(C(=O)NCC(c2ccccc2)N(C)C)cc1 (stereo not drawn)
outcome: inactive

COc1ccc(Cl)cc1C(=O)Nc1ccc2c(c1)OCO2
outcome: inactive

Cc1cccc(NC(=O)c2cc(S(=O)(=O)N3CCCCC3)c[nH]2)c1C
outcome: inactive

CC(NC(=O)/C(C#N)=C/c1ccc(Cl)c([N+](=O)[O-])c1)c1ccccc1 (stereo not drawn)
outcome: inactive

CCC(C)(C)c1ccc(OCCCC[n+]2cccc(C)c2C)c(C(C)(C)CC)c1
outcome: inactive

CC(=O)N(C)c1ccc(NC(=O)/C=C/c2ccccc2Cl)cc1
outcome: inactive

Cc1cc(=O)n2ccccc2c1C#N
outcome: inactive

CCC1(c2ccccc2)NC(=O)N(CC(=O)Nc2ccc3c(C)cc(=O)oc3c2)C1=O (stereo not drawn)
outcome: inactive

CC(=O)N1c2ccc([N+](=O)[O-])cc2NC(=O)CC1C (stereo not drawn)
outcome: inactive

CC1CCN(Cc2c(C(=O)N/N=C/c3cccc(C(F)(F)F)c3)nnn2-c2nonc2N)CC1
outcome: inactive

CCOc1cc(CNC2CCCC2)ccc1OCc1ccccc1Cl
outcome: inactive

COc1ccc(OCC(=O)NS(=O)(=O)c2ccc(Cl)cc2)cc1
outcome: inactive

CCCN(CCC)CCNC(=O)c1cc2c(-c3ccc(Cl)cc3)nn(C)c2s1
outcome: inactive

O=C(Nc1cccc2ccccc12)c1ccc(OC(=S)N2CCOCC2)cc1
outcome: inactive

COC(C/C=C/[C@H](O)[C@@H](C)OCc1ccccc1)OC
outcome: inactive

CCCC(=O)N1CCN(c2ccc(NC(=O)c3cc4ccccc4o3)cc2Cl)CC1
outcome: inactive

NC(=O)[C@@H]1CC2(CC(c3cccc(NC(=O)CC(c4ccccc4)c4ccccc4)c3)=NO2)CN1C(=O)c1ccc(Cl)cc1 (stereo partly drawn)
outcome: inactive

CCCCCCCCCC[N+](C)(C)CC/C=C1/c2ccccc2Sc2ccc(Cl)cc21
outcome: inactive

CCN(CC)CCNC(=O)c1[nH]c2ccc(OCc3ccccc3)cc2c1C
outcome: inactive

COc1cccc(-c2nc(C#N)c(N3CCN(C(=O)c4ccco4)CC3)o2)c1
outcome: inactive

COc1ccc(-n2c(SCc3ccc([N+](=O)[O-])cc3)nnc2-c2ccc(C)cc2)cc1
outcome: inactive

Cc1cc(C)c2nc(N(CCCN(C)C)C(=O)c3ccc4c(c3)CCCC4)sc2c1
outcome: inactive

Cc1cccc(N2CCc3c2nc2ccc(Br)cc2c3N)c1
outcome: inactive

O=C(Nc1cc(Cl)cc(Cl)c1)c1coc(=O)c(Br)c1
outcome: inactive

Cc1ccc(-c2c(C(=O)N/N=C/c3cccc(Cl)c3)nnn2-c2nonc2N)cc1
outcome: inactive
